Measurements from PubChem BioAssay (NCI).
About 83,000 compounds went through this panel and 20% of them were active in at least one assay; those are over-represented in the sample as a whole.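 Step 1: grow cells in 96-well plates. Step 2: add test compound at a single concentration. Step 3: incubate 48 h. Step 4: record percent growth.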 Values without a mark were called inactive. Calls of active or inactive are those of the source. How the source made its calls: active means growth percent below 10; inactive means the rest.

Tested on: K-562 leukemia
Assay: NCI-60 one-dose screen, 48 h (100 = growth as untreated, 0 = no growth, -100 = all killed)
Conditions: 10 µM unless noted

SMILES | growth
C=C1CCC2C3(C)COC(c4ccc(F)cc4)OC3CCC2(C)C1CC(O)C1=CCOC1=O (stereo not given) | 15.2%
NS(=O)(=O)c1ccc(N=Nc2c(O)n(CC(=O)Nc3ccccc3Cl)c3ccccc23)cc1 | 16.2%
Cc1ccccc1[C@H]1C(C(=O)c2ccc(Cl)cc2)C2(N[C@@H]1c1ccccc1)C(=O)Nc1ccc(Cl)cc12 (stereo not given in full) | -2.2% (active)
CCCCCCCCc1ccc(S(=O)(=O)Nc2ccc(CC)cc2C(=O)O)cc1 | 83%
CCC(C)(C)c1ccc(OCCCCN2CCN(c3ccncc3)CC2)cc1 | -1.88% (active)
COc1ccc(C(=O)/C=C/c2ccc(Oc3nc(Nc4ccc(F)cc4)nc(N(C)C)n3)c(OC)c2)cc1 | 26.4%
S=c1c2ccccc2nc2n1CCc1c-2[nH]c2ccccc12 | 57.8%
CCOC(=O)COc1c(OC)c(OC)cc2oc(-c3cccc(C(=O)Nc4ccc(Cl)cc4)c3)cc(=O)c12 | 23.2%

Tested on: MALME-3M melanoma
Assay: as above
Conditions: 10 µM unless noted

SMILES | growth
C/C(=N\N=C1/C(=O)Nc2ccc(Cl)cc21)c1ccc2c(c1)Nc1ccccc1S2 | -19.6% (active)
CCCSc1nc(NCCc2c[nH]c3ccccc23)c(C#N)c(-c2ccc(F)cc2)n1 | 75.4%
COc1cc(C2CC(c3cc(OC)c(OC)c(OC)c3)=NN2C(C)=O)ccc1OCc1ccccc1 (stereo not given) | 43.1%
Cc1cc2c(cc1Cl)C(=O)/C(=C/c1ccccc1)O2 | -46.8% (active)
COc1ccc2[nH]cc(-c3nc(N)nnc3-c3cn(C)c4ncccc34)c2c1 | 37.6%
Cc1ccc(C(=O)CSc2nc3ccc(F)cc3c(=O)n2-c2ccc(Cl)cc2)cc1 | 39.6%
CCCCSc1nc(NCCc2c[nH]c3ccccc23)c(C#N)c(-c2ccccc2)n1 | 86.9%
Cn1cc(-c2nc(N)nnc2-c2c[nH]c3ccc(Br)cc23)c2cccnc21 | 57%
CN(C)CCOc1ccc(C(=O)C2[C@H](c3ccc(Cl)cc3)[C@@H](c3ccccc3)NC23C(=O)Nc2ccc(Br)cc23)cc1 (stereo not given in full) | -50.2% (active)
CN1CCN(/C(=N\c2sc(-c3ccccc3)nc2-c2ccccc2)c2ccccc2)CC1 | 77.9%
CCCSc1nc(NCCc2c[nH]c3ccccc23)c(C#N)c(-c2ccccc2)n1 | 100%
CCN(CC)c1ccnc(CNCCSC(c2ccccc2)(c2ccccc2)c2ccc(OC)cc2)c1 | -92.5% (active)
COc1cc2oc(-c3cccc(C(=O)Nc4cccc([N+](=O)[O-])c4)c3)cc(=O)c2c(OC)c1OC | 11.4%
O=C(COc1ccc(NC(=O)Nc2ccc(Cl)c(Cl)c2)cc1)N=Nc1c(O)[nH]c2ccc([N+](=O)[O-])cc12 | 77.9%
COc1cc(-c2nc3cc(Cl)c(Cl)cc3[nH]2)ccc1OCc1nnc(-c2cccs2)o1 | 18.1%
CCCCCCCCc1ccc(C(=O)Nc2ccc(C)cc2C(=O)O)cc1C | 96.5%
CCOP(=O)(OCCCl)c1nc(-c2ccc(C)cc2)oc1NCc1ccccc1 (stereo not given) | 102%
NS(=O)(=O)c1ccc(N=Nc2c(O)n(CC(=O)Nc3ccccc3)c3ccccc23)cc1 | 20.7%
CC1(C)CC[C@]2(C(=O)Nc3ccccc3)CC[C@]3(C)C(=CCC4[C@@]5(C)C[C@@H](O)[C@H](O)[C@@](C)(CO)C5CC[C@]43C)C2C1 (stereo not given in full) | 73.9%
COc1ccccc1C(=O)NN1C(=O)/C(=C/C2=Cc3ccccc3OC2)SC1=S | 99.3%
COc1ccc(NC(=O)[C@H](CO)NC(=O)OC(C)(C)C)cc1C(=O)Nc1cccc(C2CC(=O)c3c(cc(OC)c(OC)c3OC)O2)c1 (stereo not given in full) | 61.4%
COc1ccc(C2(SCCNCc3cc(N(C)C)ccn3)c3ccccc3C=Cc3ccccc32)cc1 | -1.5% (active)
COc1ccc2[nH]c(O)c(N=NC(=O)COc3ccc(NC(=O)Nc4ccccc4)cc3)c2c1 | 13.9%
COc1cc(/C=C/C(=O)c2ccc(C)cc2)ccc1Oc1nc(Nc2ccc(F)cc2)nc(N(C)C)n1 | 69%
CCN(CC)CCOc1ccc(Nc2ncc3cc(-c4ccc(O)c(C#N)c4)c(=O)n(C)c3n2)cc1 | -95.5% (active)
CC(/C=C1\SC(=S)N(CCCC(=O)NC(CC(C)C)C(=O)O)C1=O)=C\c1ccccc1 (stereo not given) | 104%
COc1cc2c(c(OC)c1OC)C(=O)CC(c1cccc(NC(=O)c3cc(N)ccc3Cl)c1)O2 (stereo not given) | 54%
